Measured values: PubChem BioAssay AID1159580 (chemical genetic matrix, 2015)
Several values for one entry are separate records, joined by “and”; a condition that tells them apart may be missing. Equal entries are not always repeated. Out of some 5,500 compounds screened, about 2,000 (36%) were called active. Roughly 18% stayed inconclusive and do not appear here. Rule as the data show it: active = normalized growth mostly below about 0.91 (no sharp cut-off); inconclusive = no clear call, values can overlap the other calls; inactive = mostly above about 0.92. The list shows a part of the results.

Experiment: chemical genetic growth profiling, strain panel (AID 1159580);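 also: tested at 20 µM; growth read once vehicle control cultures reached saturation at 30 °C; 1 = growth at the plate median or of vehicle wells; lower values mean less growth of the strain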
Conditions: growth OD
[1] = S. cerevisiae deletion strains, locus YAL013W, strain DEP1, stronger effect = lower value
[2] = S. cerevisiae deletion strains, locus YBR021W, strain FUR4, stronger effect = lower value
[3] = S. cerevisiae deletion strains, locus YBR229C, strain ROT2, stronger effect = lower value
[4] = S. cerevisiae deletion strains, locus YCL029C, strain bik1, stronger effect = lower value
[5] = S. cerevisiae deletion strains, locus YDL035C, strain GPR1, stronger effect = lower value
[6] = S. cerevisiae deletion strains, locus YDL074C, strain BRE1, stronger effect = lower value
[7] = S. cerevisiae deletion strains, locus YDL101C, strain DUN1, stronger effect = lower value
[8] = S. cerevisiae deletion strains, locus YDL134C, strain PPH21, stronger effect = lower value
[9] = S. cerevisiae deletion strains, locus YDL185W, strain tfp1, stronger effect = lower value
[10] = S. cerevisiae deletion strains, locus YDL192W, strain arf1, stronger effect = lower value
[11] = S. cerevisiae deletion strains, locus YDR101C, strain arx1, stronger effect = lower value
[12] = S. cerevisiae deletion strains, locus YDR150W, strain NUM1, stronger effect = lower value
[13] = S. cerevisiae deletion strains, locus YDR162C, strain NBP2, stronger effect = lower value
[14] = S. cerevisiae deletion strains, locus YDR318W, strain mcm21, stronger effect = lower value
[15] = S. cerevisiae deletion strains, locus YDR388W, stronger effect = lower value
[16] = S. cerevisiae deletion strains, locus YDR502C, strain sam2, stronger effect = lower value
[17] = S. cerevisiae deletion strains, locus YEL061C, strain CIN8, stronger effect = lower value
[18] = S. cerevisiae deletion strains, locus YER110C, stronger effect = lower value
[19] = S. cerevisiae deletion strains, locus YER155C, strain BEM2, stronger effect = lower value
[20] = S. cerevisiae deletion strains, locus YER167W, strain BCK2, stronger effect = lower value
[21] = S. cerevisiae deletion strains, locus YGL078C, strain dbp3, stronger effect = lower value
[22] = S. cerevisiae deletion strains, locus YGL086W, strain mad1, stronger effect = lower value
[23] = S. cerevisiae deletion strains, locus YGL248W, strain PDE1, stronger effect = lower value
[24] = S. cerevisiae deletion strains, locus YGR078C, strain PAC10, stronger effect = lower value
[25] = S. cerevisiae deletion strains, locus YGR135W, strain pre9, stronger effect = lower value
[26] = S. cerevisiae deletion strains, locus YGR229C, strain SMI1, stronger effect = lower value
[27] = S. cerevisiae deletion strains, locus YGR252W, strain gcn5, stronger effect = lower value
[28] = S. cerevisiae deletion strains, locus YHR030C, strain SLT2, stronger effect = lower value
[29] = S. cerevisiae deletion strains, locus YHR079C, strain IRE1 (second series), stronger effect = lower value
[30] = S. cerevisiae deletion strains, locus YHR079C, strain IRE1, stronger effect = lower value
[31] = S. cerevisiae deletion strains, locus YHR094C, strain hxt1, stronger effect = lower value
[32] = S. cerevisiae deletion strains, locus YHR129C, strain ARP1, stronger effect = lower value
[33] = S. cerevisiae deletion strains, locus YHR200W, strain rpn10, stronger effect = lower value
[34] = S. cerevisiae deletion strains, locus YIL066C, strain RNR3, stronger effect = lower value
[35] = S. cerevisiae deletion strains, locus YIL073C, strain SPO22, stronger effect = lower value
[36] = S. cerevisiae deletion strains, locus YIL125W, strain kgd1, stronger effect = lower value
[37] = S. cerevisiae deletion strains, locus YIR030C, strain dcg1, stronger effect = lower value
[38] = S. cerevisiae deletion strains, locus YJL095W, strain BCK1, stronger effect = lower value
[39] = S. cerevisiae deletion strains, locus YJL134W, strain LCB3, stronger effect = lower value
[40] = S. cerevisiae deletion strains, locus YJL168C, strain set2, stronger effect = lower value
[41] = S. cerevisiae deletion strains, locus YJL187C, strain SWE1 (second series), stronger effect = lower value
[42] = S. cerevisiae deletion strains, locus YJR043C, strain POL32, stronger effect = lower value
[43] = S. cerevisiae deletion strains, locus YJR066W, strain TOR1, stronger effect = lower value
[44] = S. cerevisiae deletion strains, locus YJR075W, strain HOC1, stronger effect = lower value
[45] = S. cerevisiae deletion strains, locus YKL009W, strain mrt4, stronger effect = lower value
[46] = S. cerevisiae deletion strains, locus YKL068W, stronger effect = lower value
[47] = S. cerevisiae deletion strains, locus YKL085W, strain MDH1 (second series), stronger effect = lower value
[48] = S. cerevisiae deletion strains, locus YKL085W, strain MDH1, stronger effect = lower value
[49] = S. cerevisiae deletion strains, locus YKL190W, strain CNB1, stronger effect = lower value
[50] = S. cerevisiae deletion strains, locus YKR001C, strain vps1, stronger effect = lower value
[51] = S. cerevisiae deletion strains, locus YLR039C, strain RIC1, stronger effect = lower value
[52] = S. cerevisiae deletion strains, locus YLR058C, strain SHM2, stronger effect = lower value
[53] = S. cerevisiae deletion strains, locus YLR102C, strain apc9, stronger effect = lower value
[54] = S. cerevisiae deletion strains, locus YLR113W, strain HOG1, stronger effect = lower value
[55] = S. cerevisiae deletion strains, locus YLR262C, strain YPT6, stronger effect = lower value
[56] = S. cerevisiae deletion strains, locus YLR268W, strain sec22, stronger effect = lower value
[57] = S. cerevisiae deletion strains, locus YLR330W, strain CHS5, stronger effect = lower value
[58] = S. cerevisiae deletion strains, locus YLR342W, strain FKS1 (second series), stronger effect = lower value
[59] = S. cerevisiae deletion strains, locus YLR371W, strain rom2, stronger effect = lower value
[60] = S. cerevisiae deletion strains, locus YLR418C, strain cdc73, stronger effect = lower value
[61] = S. cerevisiae deletion strains, locus YML016C, strain PPZ1, stronger effect = lower value
[62] = S. cerevisiae deletion strains, locus YML032C, strain rad52, stronger effect = lower value
[63] = S. cerevisiae deletion strains, locus YML124C, strain tub3, stronger effect = lower value
[64] = S. cerevisiae deletion strains, locus YMR078C, strain ctf18, stronger effect = lower value
[65] = S. cerevisiae deletion strains, locus YMR223W, strain ubp8, stronger effect = lower value
[66] = S. cerevisiae deletion strains, locus YMR263W, strain SAP30, stronger effect = lower value
[67] = S. cerevisiae deletion strains, locus YMR307W, strain GAS1, stronger effect = lower value
[68] = S. cerevisiae deletion strains, locus YNL067W, strain RPL9B, stronger effect = lower value
[69] = S. cerevisiae deletion strains, locus YNL128W, strain TEP1, stronger effect = lower value
[70] = S. cerevisiae deletion strains, locus YNL153C, strain GIM3, stronger effect = lower value
[71] = S. cerevisiae deletion strains, locus YNL233W, strain BNI4, stronger effect = lower value
[72] = S. cerevisiae deletion strains, locus YNL250W, strain rad50, stronger effect = lower value
[73] = S. cerevisiae deletion strains, locus YNL271C, strain bni1, stronger effect = lower value
[74] = S. cerevisiae deletion strains, locus YNL298W, strain CLA4, stronger effect = lower value
[75] = S. cerevisiae deletion strains, locus YNL307C, strain MCK1, stronger effect = lower value
[76] = S. cerevisiae deletion strains, locus YNL322C, strain KRE1, stronger effect = lower value
[77] = S. cerevisiae deletion strains, locus YNR052C, strain pop2, stronger effect = lower value
[78] = S. cerevisiae deletion strains, locus YOL006C, strain TOP1, stronger effect = lower value
[79] = S. cerevisiae deletion strains, locus YOL012C, strain htz1
[80] = S. cerevisiae deletion strains, locus YOL147C, strain pex11, stronger effect = lower value
[81] = S. cerevisiae deletion strains, locus YOR061W, strain CKA2, stronger effect = lower value
[82] = S. cerevisiae deletion strains, locus YOR069W, strain VPS5, stronger effect = lower value
[83] = S. cerevisiae deletion strains, locus YOR136W, strain idh2, stronger effect = lower value
[84] = S. cerevisiae deletion strains, locus YOR144C, strain elg1, stronger effect = lower value
[85] = S. cerevisiae deletion strains, locus YOR184W, strain ser1, stronger effect = lower value
[86] = S. cerevisiae deletion strains, locus YOR231W, strain MKK1, stronger effect = lower value
[87] = S. cerevisiae deletion strains, locus YOR316C, strain cot1, stronger effect = lower value
[88] = S. cerevisiae deletion strains, locus YPL055C, strain LGE1, stronger effect = lower value
[89] = S. cerevisiae deletion strains, locus YPL241C, strain CIN2, stronger effect = lower value
[90] = S. cerevisiae deletion strains, locus YPL256C, strain CLN2, stronger effect = lower value
[91] = S. cerevisiae deletion strains, locus YPR119W, strain clb2, stronger effect = lower value
[92] = S. cerevisiae deletion strains, locus YPR141C, strain kar3, stronger effect = lower value
[93] = S. cerevisiae deletion strains, locus YPR163C, strain tif3, stronger effect = lower value
[94] = S. cerevisiae deletion strains, locus YPR167C, strain met16, stronger effect = lower value
[95] = S. cerevisiae deletion strains, strain wtn01, stronger effect = lower value
[96] = S. cerevisiae strains, strain wild type, stronger effect = lower value

Measured: normalized growth

N[C@@H](Cc1cc(I)c(Oc2ccc(O)c(I)c2)c(I)c1)C(=O)O
inactive: [1] 1.02 | [2] 1.01 | [3] 0.998 | [4] 1 | [5] 1.01 | [6] 1.03 | [7] 1.02 | [8] 1.01 | [9] 1 | [10] 1 | [11] 0.986 | [12] 1.01 | [13] 1.02 | [14] 0.982 | [15] 1 | [16] 0.987 | [17] 1 | [18] 1 | [19] 1.01 | [20] 1 | [21] 1 | [22] 0.99 | [23] 1.01 | [24] 1.01 | [25] 0.991 | [26] 1.02 | [27] 0.929 | [28] 1 and 0.914 | [29] 0.99 | [31] 1.01 | [32] 0.999 | [33] 0.994 | [34] 1.01 | [35] 1.02 | [36] 1 | [37] 1 | [38] 0.971 and 0.977 | [39] 1.01 | [40] 1 | [41] 1 | [42] 1.01 | [43] 0.864 | [44] 0.996 | [45] 0.979 | [46] 1.01 | [47] 1.03 | [48] 1.03 | [49] 1.01 | [50] 0.967 | [51] 0.978 | [52] 1.01 | [53] 0.999 | [54] 1.03 | [55] 0.993 | [56] 0.982 | [57] 1.01 | [58] 1.01 | [59] 1 | [60] 0.951 | [61] 1.01 | [62] 0.981 | [63] 1.01 | [64] 1.01 | [65] 0.984 | [66] 1 | [67] 1.06 | [68] 1.02 | [69] 1.02 | [70] 1.01 | [71] 1 | [72] 1.01 | [73] 0.995 | [74] 1 | [75] 0.939 | [76] 1.02 | [77] 0.996 | [78] 0.992 | [79] 1.15 | [80] 0.996 | [81] 1.01 | [82] 1 | [83] 1 | [84] 1 | [85] 0.963 | [86] 1.01 | [87] 0.998 | [88] 1.05 | [89] 1.01 | [90] 0.964 | [91] 1.01 | [92] 1.01 | [93] 1.01 | [94] 1 | [95] 0.984 | [96] 1.01
active: [30] 0.846

O=C(O)Cc1cc(I)c(Oc2cc(I)c(O)c(I)c2)c(I)c1
0.989 (inactive) and 0.84 (active): [28]
active: [30] 0.762 | [46] 0.917 | [47] 0.924 | [48] 0.924 | [54] 0.418 | [86] 0.67 | [90] 0.679 | [93] 0.719
inactive: [1] 0.948 | [2] 1.03 | [3] 0.936 | [4] 0.96 | [5] 0.982 | [6] 0.942 | [7] 0.955 | [8] 0.968 | [9] 0.931 | [10] 0.957 | [11] 0.979 | [12] 0.943 | [13] 0.847 | [14] 0.98 | [15] 0.955 | [16] 0.957 | [17] 0.964 | [18] 0.973 | [19] 0.97 | [20] 0.97 | [21] 0.94 | [22] 0.982 | [23] 0.965 | [24] 0.958 | [25] 0.942 | [26] 0.973 | [27] 1.06 | [29] 0.973 | [31] 0.956 | [32] 0.976 | [33] 0.959 | [34] 0.97 | [35] 1.02 | [36] 0.944 | [37] 0.939 | [38] 0.924 and 0.892 | [39] 0.954 | [40] 0.942 | [41] 0.949 | [42] 1.06 | [43] 0.864 | [44] 1 | [45] 0.945 | [49] 0.946 | [50] 0.931 | [51] 0.817 | [52] 0.959 | [53] 0.935 | [55] 0.749 | [56] 0.963 | [57] 0.967 | [58] 1.02 | [59] 0.987 | [60] 0.911 | [61] 0.95 | [62] 0.983 | [63] 0.951 | [64] 0.96 | [65] 1.01 | [66] 0.944 | [67] 1.07 | [68] 0.969 | [69] 0.952 | [70] 0.951 | S. cerevisiae deletion strains, locus YNL183C, strain NPR1, stronger effect = lower value 0.829 | [71] 0.968 | [72] 0.923 | [73] 0.942 | [74] 0.952 | [75] 0.982 | [76] 0.962 | [77] 0.973 | [78] 0.862 | [79] 0.639 | [80] 0.965 | [81] 0.929 | [82] 0.962 | [83] 0.997 | [84] 0.947 | [85] 1.03 | [87] 0.941 | [88] 0.922 | [89] 0.953 | [91] 0.95 | [92] 0.924 | [94] 0.98 | [95] 0.95 | [96] 0.96
